This is one part of a sample in which hits are shown more often than they occur.
Dicer processing: human Dicer pre-microRNA cleavage inhibition; cat-ELCCA pre-miR-21 Dicer processing, chemiluminescence; active compounds read high; Q9UPY3; actives 6% (n = 47,000); z-score at 25 µM; in the data active means z-score above about 3, passing the limit was not always enough;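 further: higher signal means more uncleaved substrate so more Dicer inhibition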
Each line names hits and unclear results; the compound was inactive in the other large screens.

COc1ccc(O)c(C2=NN3C(C2)c2ccccc2OC3c2ccc(OC)c(OC)c2)c1 (centres undefined)	Dicer processing 6
CN(C)/C=N/C1N=C(C2CC2)N(C)C(=O)N1 (centres undefined)	none
O=C(CSc1nnnn1-c1ccccc1)Nc1cccc(F)c1	none
CCN1C(=O)C2(/C(=C(/O)c3ccc(C)cc3)C(=O)C(=O)N2CCOC)c2ccccc21 (centres undefined)	none
COc1ccc(C2C3CCc4ccccc4C3=NN2CCOC(=O)C2CC2)cc1 (centres undefined)	Dicer processing 4.84
CC(C)Oc1ccccc1Cn1c(=O)sc2ccccc21	none
COc1ccc(CN2CCN(Cc3c[nH]c4ccccc34)CC2)c(OC)c1	none
Nc1nc(Nc2ccc(F)cc2)sc1C(=O)c1ccccc1	Dicer processing 4.25
CCOC(=O)c1c(NC(=S)N2CCc3ccccc32)sc2c1CCN(C(=O)OCC)C2	none
Cc1ccc(OCc2nc(-c3ccccn3)no2)c(C)c1	none
CCc1ccc(C2C3=C(CCCC3=O)NC3=C2C(=O)c2ccccc23)cc1 (centres undefined)	none
CCOCCOC(=O)C(C)Oc1ccc2c(=O)c(Oc3cc(C)c(Cl)c(C)c3)coc2c1 (centres undefined)	none
COc1ccccc1Nc1ncnc(-n2cccc2)n1	none
Cc1cc(S(=O)(=O)Cc2c(F)cccc2Cl)c(Cl)cc1Cl	none
CN1CCN(c2nc3c(c(=O)n(C)c(=O)n3C)n2Cc2c(F)cccc2Cl)CC1	none
COc1ccc(C2=NN(C(=O)CCCC(=O)O)C(c3ccc(F)cc3)C2)cc1OC (centres undefined)	Dicer processing 3.8
CC(C)(C)NC(=O)c1nn2c(c1Cl)NC(c1ccccc1)CC2C(F)(F)F (centres undefined)	none
Cc1cc(C)cc(Oc2c(C(F)(F)F)oc3cc(O)ccc3c2=O)c1	none
N#CC1=C2N=C(N)c3ccccc3N2C2=C(C(=O)CCC2)C1c1ccc(Cl)cc1 (centres undefined)	none
Cc1cccc(N2C(=O)C3C4C=CC(C4)C3C2=O)n1 (centres undefined)	none
CN(C)/C=C/C(=O)c1ccc(Cl)cc1	none
CCOc1ccc(C2Nc3ccc(C)cc3-c3cc(C)nn32)cc1 (centres undefined)	none
COc1ccc(OC)c(C(=O)CC2(O)C(=O)Nc3ccc(Cl)cc32)c1 (centres undefined)	none
CCOC(=O)c1cc(C)nc(Sc2ccccc2NC(=O)c2cccc(C(F)(F)F)c2)c1C#N	none
O=S(=O)(NC(=S)Nc1ccc(Cl)c(Cl)c1)c1ccccc1	none
C=CCN1C(=O)C2(/C(=C(/O)c3ccc(Cl)cc3)C(=O)C(=O)N2CCCOC)c2ccccc21 (centres undefined)	Dicer processing 3.38
CSc1nc(N)nc(-c2ccccc2Cl)c1C#N	none
Cc1ccc(CNc2ccc(N3CCOCC3)c(Cl)c2)s1	none
COC(=O)C1=C(C)NC2=C(C(=O)CC(c3ccccc3)C2)C1c1ccc(C)o1 (centres undefined)	none
CCCOC(=O)C(C)Oc1ccc2c(=O)c(-c3ccc(Cl)cc3)coc2c1 (centres undefined)	Dicer processing 3.25
CSc1scc(Cl)c1S(=O)(=O)C(C)C	Dicer processing 14
COc1ccc(NCC(O)Cn2c3ccccc3c3ccccc32)c(OC)c1 (centres undefined)	none
O=C(c1cnn2c(C(F)F)cc(-c3ccccc3)nc12)N1CCc2ccccc2C1	none
c1ccc(-c2cc(N3CCOCC3)c3ccccc3n2)cc1	none
O=C1CC(c2ccc(Br)cc2)c2c(n[nH]c2-c2ccccc2)N1 (centres undefined)	none
Cc1nn(-c2c(Cl)cc(C(F)(F)F)cc2Cl)c(C)c1C(=O)O	none
N#Cc1ccc(CSC(=N)N)cc1	none
O=S(=O)(NNC(=S)Nc1ccccc1F)c1ccc(Cl)cc1	none
CCOc1ccc(/C(O)=C2/C(=O)C(=O)N(CC3CCCO3)C23C(=O)N(CC)c2ccccc23)cc1 (centres undefined)	none
CN(C)c1nc(-c2ccc(Cl)cc2)[nH]c(=O)n1	none
O=C(CN1C(=O)C(=O)c2ccccc21)Nc1ccccc1F	none
Brc1cc(-c2ccccc2)ccc1OCc1cn2cccnc2n1	none
C#CCOC(=O)Nc1ccc(Oc2ccc(Cl)cc2)nc1	none
O=C1c2cc(S(=O)(=O)O)ccc2-c2ccc(S(=O)(=O)O)cc21	none
Nc1ccc2nc(CCC(=O)O)[nH]c2c1	none
CC(C)c1ccc(NC(=O)CSc2nc3cc(C(F)(F)F)ccc3n2C(C)C)cc1	none
CSC(SC)=C(C#N)S(C)(=O)=O	none
CC1C=CCC2C(=O)N(c3ccc(C(=O)O)cc3)C(=O)C12 (centres undefined)	none
COc1cccc(C2Nc3c(C)cc(C)cc3-c3cc(C)nn32)c1OC (centres undefined)	Dicer processing 4.9
COC(=O)C1=C(C)NC2=C(C(=O)c3ccccc32)C1c1cc(Cl)c(OC)c(OC)c1 (centres undefined)	none
COc1ccc(S(=O)(=O)Nc2ccc3c(c2)CS(=O)(=O)C3)cc1	none
Cc1ccc(C2c3c(oc4ccc(C)cc4c3=O)C(=O)N2c2ccccn2)cc1 (centres undefined)	none
CSc1nc2cc(C)nn2c(-c2ccc(C(C)(C)C)cc2)c1C#N	none
O=C1Nc2ccccc2/C1=C\c1ccccc1N1CCN(Cc2ccccc2)CC1	none
Clc1ccccc1CSc1nnnn1-c1ccccc1	none
COC(=O)/C(C#N)=C/c1cc(Br)c(OC(C)=O)c(OC)c1	none
CCOc1ccc(N2C(=O)C3ON(c4ccccc4)C(c4ccco4)C3C2=O)cc1 (centres undefined)	none
CCOc1ccc(-n2nc3cc(C)c(N)cc3n2)cc1	Dicer processing 4.6
CCCOc1cccc(-c2nnc(N)s2)c1	none
CC(C)NC(=O)c1cnn2c1NC(c1ccc(Br)cc1)CC2C(F)(F)F (centres undefined)	Dicer processing 5.8
CCN(C(=S)Nc1c(C)cccc1Cl)c1ccccc1	none
CCNC(=O)C(NC(=O)OC(C)(C)C)C(C)OCc1ccccc1 (centres undefined)	Dicer processing 4.7
COCCCN1C(=O)C(=O)/C(=C(\O)c2ccc(Cl)cc2)C12C(=O)N(C)c1ccccc12 (centres undefined)	none
Cc1ccc(N2C(=O)c3oc4ccccc4c(=O)c3C2c2ccc(Cl)cc2)nc1 (centres undefined)	Dicer processing 3.8
COC(=O)C(CCSC)NS(=O)(=O)c1cc(C(F)(F)F)cc(C(F)(F)F)c1 (centres undefined)	Dicer processing 4.8
CC1(C)CC(=O)c2cc(OCc3ccc([N+](=O)[O-])cc3)c(OCc3ccc([N+](=O)[O-])cc3)cc2O1	none
NCCCC(=O)N1c2ccccc2Sc2ccccc21	Dicer processing 5.45
CC1CC(=O)Nc2ccccc2N1C(=O)Nc1ccccc1OC(F)(F)F (centres undefined)	none
CC(C)C(=O)N(c1ccc2oc(=O)sc2c1)S(=O)(=O)c1cccs1	none
COC(=O)c1ccc2c(c1)N(C)S(=O)(=O)c1cnc(SC)nc1-2	none
Cc1cc(=O)oc2cc(O)ccc12	none
Cc1nc2ccc(Br)cc2c(-c2ccccc2)c1C(=O)O	none
Cc1ccc2c(c1)-c1cc(C)nn1C(c1ccc(N(C)C)cc1)N2 (centres undefined)	Dicer processing 6.8
CO[C@H]1C[C@@H]2CC[C@@H](C)[C@@](O)(O2)C(=O)C(=O)N2CCCC[C@@H]2C(=O)OC([C@H](C)C[C@@H]2CC[C@@H](OC(=O)C(C)(CO)CO)[C@H](OC)C2)CC(=O)[C@H](C)/C=C(\C)[C@@H](O)[C@@H](OC)C(=O)[C@H](C)C[C@H](C)/C=C/C=C/C=C/1C (some centres undefined)	none
O=C1CCCC/C1=C\Nc1ccccc1	Dicer processing 4.28
O=c1cc(CSC(=S)N2CCSCC2)c2ccccc2[nH]1	none
COC(=O)NC(=O)c1ccc(Oc2ccc(C(F)(F)F)cc2[N+](=O)[O-])cc1	none
Oc1ccc2ccccc2c1C1Nc2cccc3cccc(c23)N1	none
CC(C)(C)c1cc(C(C)(C)C)n(-c2ccc(C(=O)O)cc2)n1	none
COc1ccc2oc(C(=O)c3ccc(Cl)cc3)c(N)c2c1	none
CCc1ccc2oc(-c3cc(N)ccc3Cl)nc2c1	Dicer processing 4.5
COc1ccc(-c2nc(-c3ccc(C)cc3)no2)cc1OC	none
Cc1cc(-c2nnc(SCC(=O)c3ccc4c(c3)OCCO4)o2)no1	none
Cc1cc(C)c2c(c1)-c1cc(C)nn1C(c1cccs1)N2 (centres undefined)	none
O=C(N=S1CCC2(C1)OCCO2)c1cc(C(F)(F)F)cc(C(F)(F)F)c1 (centres undefined)	none
CCOc1ccccc1Oc1c(C)oc2cc(O)ccc2c1=O	none
CCOc1ccc2[nH]c(C3C(=O)c4ccccc4C3=O)cc(=O)c2c1	none

Screening results from PubChem.
